Pol kappa inh-1 = inhibitors of human DNA polymerase kappa. Potency, µM (top dose mostly 107 µM), for the others: at the highest dose activity, negative = inhibition, actives largely listed as inhibitors. AID 588579. purified Pol kappa, fluorescent DNA synthesis assay, 10 min. hit rate 0.53% among 400,000; also: % is scaled to controls: 0 for no effect and ±100 for the full control effect
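Inhibition of 10 nM Pol kappa is measured by a fluorescent read-out at 0 and 10 min following addition of 50 nM substrate (final), with a 15-min room-temperature compound preincubation.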
PGK inhibitor = blocks T. brucei phosphoglycerate kinase. PGK/GAPDH coupled, Kinase-Glo luminescence, 60 min. hit rate 0.043% among 380,000. Potency, µM (titrated, usually from 57.5 µM), inactives show top-dose activity change, negative = inhibition, usual class: inhibitors; also: % is scaled to controls: 0 for no effect and ±100 for the full control effect; nearly all actives have a fitted effect of over 60% in size
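Luminescent ATP detection (Kinase-Glo Plus) follows a 60-minute room-temperature incubation, with wells lacking PGK as controls. Buffer: 100 mM TEA (pH 7.6), 5 mM MgCl2, 0.01% Tween-20. Coupling enzyme GAPDH (100 nM final) supplies unstable 1,3-BPG in-well.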
POLB inh = blocks human DNA polymerase beta activity; AID 485314; Potency, µM (highest dose often 114 µM), for inactives: at the highest dose activity change, negative = inhibition, most hits filed as inhibitors; P06746; hit rate 1.3% among 340,000; Pol beta primer extension/strand displacement, fluorescence kinetic; also: % is scaled to controls: 0 for no effect and ±100 for the full control effect
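Reaction started by 50 nM substrate onto compound-treated Pol beta (10 nM, 15 min preincubation, room temperature); plates read at 0 min and 10 min. Normalized concentration-effect data fitted by four-parameter Hill equation.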
FEN1 inhibitor = human FEN1 inhibition | P39748 | hit rate 0.35% among 390,000 | Potency, µM (titrated, usually from 114 µM), for the others: top-dose activity change, negative = inhibition, hits mostly inhibitors | Recombinant FEN1 flap cleavage, fluorescence, 15 min; also: % is scaled to controls: 0 for no effect and ±100 for the full control effect; nearly all actives have a fitted effect of over 65% in size
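Reaction started by adding substrate (50 nM final) to 10 nM enzyme after 15 min room-temperature compound preincubation. Reads at 0 and 15 min, with data normalized and fitted to a four-parameter Hill equation.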
POLI inh = blocks human DNA polymerase iota activity | Q9UNA4 | Pol iota fluorescent replication assay, 10 min | Potency, µM (titrated, usually from 115 µM), for inactives: at the top dose activity, negative = inhibition, usual class: inhibitors | hit rate 1% among 390,000 | AID 588590
Target sequence (Q9UNA4 whole entry, looked up): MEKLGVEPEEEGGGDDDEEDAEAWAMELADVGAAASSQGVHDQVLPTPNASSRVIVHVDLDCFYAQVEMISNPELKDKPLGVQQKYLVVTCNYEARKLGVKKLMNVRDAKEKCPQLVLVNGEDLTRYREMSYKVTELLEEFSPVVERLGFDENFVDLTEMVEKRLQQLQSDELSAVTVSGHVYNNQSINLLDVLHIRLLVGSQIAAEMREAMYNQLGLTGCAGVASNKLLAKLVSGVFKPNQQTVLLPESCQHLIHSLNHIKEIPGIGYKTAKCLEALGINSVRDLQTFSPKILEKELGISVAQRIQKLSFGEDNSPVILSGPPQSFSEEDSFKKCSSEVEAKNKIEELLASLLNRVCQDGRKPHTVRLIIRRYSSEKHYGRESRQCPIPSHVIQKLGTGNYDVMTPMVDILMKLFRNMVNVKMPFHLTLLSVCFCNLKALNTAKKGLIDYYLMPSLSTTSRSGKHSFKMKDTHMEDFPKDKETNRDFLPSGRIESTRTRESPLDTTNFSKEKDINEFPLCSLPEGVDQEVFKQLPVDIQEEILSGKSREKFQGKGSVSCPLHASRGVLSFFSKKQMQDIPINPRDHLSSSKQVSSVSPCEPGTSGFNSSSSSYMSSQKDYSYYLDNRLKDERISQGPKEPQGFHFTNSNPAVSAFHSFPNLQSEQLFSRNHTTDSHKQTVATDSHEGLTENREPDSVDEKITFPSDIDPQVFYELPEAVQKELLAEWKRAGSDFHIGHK
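Fluorescent replication assay read twice, at 0 min and 10 min after adding 50 nM (final) substrate. Enzyme (10 nM) and compounds were first incubated 15 min at room temperature; enzyme-free buffer wells were negative controls.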
Pol eta inh-1 = blocks human DNA polymerase eta activity. Q9Y253. recombinant Pol eta, fluorescent DNA replication assay. Potency, µM (top dose mostly 114 µM), without a hit: at the highest dose activity change, negative = inhibition, most hits filed as inhibitors. hit rate 1.2% among 390,000. AID 588591; also: % is scaled to controls: 0 for no effect and ±100 for the full control effect
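Fluorescent replication assay: 50 nM final substrate added after a 15 min room-temperature compound preincubation with 10 nM enzyme. Signal taken at 0 min and again at 10 min.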
PGK validate = TbPGK inhibition, hit validation; hit rate 79% among 500; shares compounds with Pol kappa inh-1; Potency, µM (highest dose often 57.5 µM), for inactives: top-dose activity change, negative = inhibition, hits mostly inhibitors; AID 686980; TbPGK coupled GAPDH assay, Kinase-Glo luminescence; also: % is scaled to controls: 0 for no effect and ±100 for the full control effect; nearly all actives have a fitted effect of over 65% in size
Pol iota confirm = Human Pol iota inhibitor confirmatory assay. hit rate 77% among 1,500. AID 720496. shares compounds with Pol kappa inh-1. Potency, µM, actives largely listed as inhibitors. Pol iota primer extension, TAMRA/BHQ fluorescence
Pol kappa inh-2 = Pol kappa (human) inhibition, cherry-pick confirmation; purified Pol-kappa, fluorescent strand-displacement substrate; shares compounds with Pol eta inh-1; Potency, µM, actives largely listed as inhibitors; hit rate 76% among 920
Pol eta inh-2 = confirmation of human DNA polymerase eta inhibitors. shares compounds with Pol eta inh-1. Pol eta primer extension, TAMRA/BHQ fluorescence, 10 min. Potency, µM, hits mostly inhibitors. hit rate 64% among 2,600
* marks the source's active call; other numbers are inactive results; i = inactive; ? = inconclusive; / = not tested or not shown; [ ] = remark or other dose. Most compounds without a hit are left out; they make up all but 2.4% or so of the library. Calls follow the shape of the dose curve; as a rule, active = well fitted curve in the direction sought with a large enough effect; inconclusive = small, poorly fitted or top-dose-only effect, or another doubt; inactive = no such curve, though single readings can be large; an effect the other way counts as inactive or inconclusive. Potency is read from the fitted curve at half-maximal effect.

SMILES	Pol kappa inh-1	PGK inhibitor	POLB inh	FEN1 inhibitor	POLI inh	Pol eta inh-1	Pol iota confirm	Pol eta inh-2	others
O=C(CSc1nc2ccccc2c(=O)[nH]1)c1ccc(O)c(O)c1	20µM*	?	20µM*	?	13µM*	2.5µM*	?	30*	PGK validate=?;Pol kappa inh-2=19*
Cc1cc(C)nc(SCC(=O)c2ccc(C)c(C)c2)n1	-8%	-2%	10%	11%	80%	-22%	/	/
CCC(=O)OCCNc1cc(Sc2nc3ccccc3[nH]2)c2nonc2c1[N+](=O)[O-]	-23%	-10%	-16%	-23%	?	?	/	/
O=C(N/N=C/c1ccc(F)cc1)c1cc(-c2ccco2)nc2ccccc12	14µM*	?	3.5µM*	79µM*	7.9µM*	1.6µM*	7.5*	21*	PGK validate=8.2µM*;Pol kappa inh-2=11*
COc1ccccc1OCCn1c(SCC(=O)O)nc2ccccc21	79µM*	-10%	28µM*	-1%	?	22µM*	/	?	Pol kappa inh-2=34*
CC(C)C(=O)Nc1nc2c(ncn2[C@H]2CC(O)[C@@H](CO)O2)c(=O)[nH]1 (stereo partly specified)	-6%	/	/	-9%	17%	/	/	/
Cc1nc2ccccc2n1CCc1nc2c3ccccc3nc(SCc3ccc(C#N)cc3)n2n1	-5%[60.1 µM]	i	1%	3%	29%	-16%	/	/
O=C(N/N=C/c1ccc(O)c(O)c1)N/N=C/c1ccc(O)c(O)c1	0.79µM*	?	0.32µM*	2.5µM*	0.89µM*	0.71µM*	3*	6*	PGK validate=1.2µM*;Pol kappa inh-2=2.1*
CCCCn1c(N)c(N(CCOC)C(=O)c2cc(-c3ccco3)nc3ccccc23)c(=O)[nH]c1=O	89µM*	-6%	/	-19%	20µM*	11µM*	?	?
C=C(C)C(=O)Nc1cccc(C2=NOC3(C2)C[C@@H](C(N)=O)N(C(=O)c2cc([N+](=O)[O-])cc([N+](=O)[O-])c2C)C3)c1 (stereo partly specified)	50µM*	11µM*	20µM*	1%	?	13µM*	?	19*	PGK validate=?
C=C(C)C(=O)N1CC2(CC(c3cccc(NC(=O)/C=C\C=C/C)c3)=NO2)C[C@H]1C(N)=O (stereo partly specified)	40µM*	-1%	?	-15%	11µM*	13µM*	13*	19*
CC(/C=C/c1ccc(N(C)C)cc1)=N\N=C(/N)SC1CC(=O)N(c2ccc(C(=O)O)cc2)C1=O (stereo unspecified)	-14%	-11%	4%	3%	15%	45µM*	67*	?	Pol kappa inh-2=42*
CCc1nnc(NS(=O)(=O)c2ccc(NC(=S)NC(=O)c3ccccc3)cc2)s1	-1%	15%	7%	0%	6%	-9%	/	/
Cc1ccc(-c2nc3c(c(=O)[nH]c(=O)n3Cc3ccccc3)n2C)o1	?	5%	10µM*	1%	11µM*	11µM*	?	76*
COc1ccccc1-c1nnc2sc(-c3cnccn3)nn12	-40%	/	?	-20%	?	45µM*	75*	?
O=C(COC(=O)c1ccc(S(=O)(=O)NCc2ccco2)cc1)NCc1ccc(F)cc1	-18%	-7%	/	19%	-27%	-1%	/	/
O=C(/C=C\c1ccc(O)c(O)c1)O[C@@H]1C[C@](O)(C(=O)O)C[C@@H](O)[C@@H]1O	-11%[12 µM]	/	/	/	/	/	/	/
O=C(CN1CCc2ccccc21)NC(=O)NCc1ccccc1	-12%	-4%	6%	-4%	29%	-14%	/	/

Bioassay records deposited in PubChem BioAssay by National Center for Advancing Translational Sciences (NCATS).
